# Assay results taken from PubChem BioAssay AID1578 (Sanford-Burnham Center for Chemical Genomics, 2009).
# Out of some 290,000 compounds screened, about 3,000 (1%) were called active. No stated cut-off is given here; in the data, active means inhibition mostly above about 36% (no sharp cut-off); inactive means mostly below about 34%. The sample as a whole holds a higher share of actives than the screen did.
# Test: inhibition of NOD1-driven NF-kB reporter – cell-based, luminescence, uHTS, primary screen (AID 1578);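 further: HEK-293T reporter cells stimulated with the NOD1 agonist gamma-tri-DAP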
# Settings: NOD1-driven NF-kB luciferase reporter cells, at 4 µM, hits give high values
row,Structure (SMILES),inhibition
1,COc1cc(/C=N/NC(=O)C2C3CCCCC32C)cc(Br)c1O (stereo not drawn),6.5% (inactive)
2,Nc1c(N2CCCCC2)c2ccccc2oc1=O,-15% (inactive)
3,CC1=NCCN1S(=O)(=O)c1cc([N+](=O)[O-])ccc1Cl,-40.2% (inactive)
4,CCOc1ccc2noc3c2c1C(=O)c1ccccc1-3,-12.5% (inactive)
5,O=C(Nc1ccncc1)c1c(F)c(F)c(F)c(F)c1F,11% (inactive)
6,CCc1cc(=O)oc2cc(OC(C)=O)cc(OC(C)=O)c12,41.8% (active)
7,CCc1cccc(NC(=O)c2sc3nc4n(c(=O)c3c2C)CCC4)c1,-29.9% (inactive)
8,Cc1cc(C(=O)CN2C(=O)c3ccccc3C2=O)c(C)n1Cc1cccs1,13.2% (inactive)
9,CCC(C)(C(=O)NC1CCCCC1)N(C(=O)CNC(C)=O)c1c(C)n(C)n(-c2ccccc2)c1=O (stereo not drawn),-13.9% (inactive)
10,Cc1cc(=O)oc2cc(NC(=O)c3ccccc3OC(F)F)ccc12,-62.7% (inactive)
11,CCOc1ccccc1N(CC(=O)NCc1ccco1)C(=O)CCC(=O)Nc1nccs1,-30.2% (inactive)
12,O=C(c1ccc(S(=O)(=O)Cc2ccccc2Cl)c([N+](=O)[O-])c1)N1CCOCC1,13.5% (inactive)
13,CCCNC(=O)c1n[nH]c(=O)c2ccccc12,-12.4% (inactive)
14,CSc1ccccc1C(=O)Nc1ccc2c(c1)CCC2,-1% (inactive)
15,CC(=O)Oc1cc(OC(C)=O)c2c(=O)c(-c3ccc4c(c3)OCCCO4)c(C)oc2c1,-3% (inactive)
16,O=S(=O)(NC1CC1)c1cccc(S(=O)(=O)N2CCCC2)c1,-9.9% (inactive)
17,CC(C)NC(=O)CN(Cc1ccc2c(c1)OCO2)C(=O)CCC(=O)Nc1ccccn1,-22.2% (inactive)
18,CCc1nc2sc3c(c2c(=O)n1CCO)CCC3,-18.6% (inactive)
19,CCOC(=O)C1=C(C)N(c2ccccc2)C(=O)NC1c1cccc([N+](=O)[O-])c1 (stereo not drawn),-25.4% (inactive)
20,COc1cccc(NC(=O)Nc2cccn(Cc3ccccc3)c2=O)c1,-11% (inactive)
21,CCn1c(-c2ccccc2)c(C(=O)CCl)c2ccccc21,79.5% (active)
22,Cc1cccc(N=N/C(=C\O)C(=O)c2cccs2)c1,27% (inactive)
23,COc1cc(/C=C2/C(=O)NN(c3ccccc3)C2=O)cc(Br)c1O,15.4% (inactive)
24,Cc1cccc(C)c1NC(=O)CCCSc1nnnn1C,-22.8% (inactive)
25,COCCCN=C1NN=C(c2cc(C)n(Cc3ccccc3Cl)c2C)CS1,-46.7% (inactive)

row,Structure (SMILES),inhibition
1,CCOP(=O)(OCC)/C(=N/OC(=O)c1ccccc1C)C(N)=O,-58.9% (inactive)
2,COc1cc(/C=C/C(=O)Nc2nc3ccc(S(=O)(=O)N(C)C)cc3s2)cc(OC)c1OC,28.3% (inactive)
3,CN(c1ncnc(N)c1[N+](=O)[O-])C1CCCCC1,80.2% (active)
4,CCCN1C(=O)/C(=C/c2c(N3CCNC(=O)C3CC(=O)OC)nc3c(C)cccn3c2=O)SC1=S (stereo not drawn),6.9% (inactive)
5,CC(=O)Nc1ccc(NC(=O)c2cc(=O)c3cc(C)c(C)cc3o2)cc1,-7.3% (inactive)
6,CC(=O)N1[C@H](Cc2ccccc2)C=C[C@]1(C)C(=O)NCc1ccc(C)o1,99.7% (active)
7,CCN(CC)S(=O)(=O)c1cc(NC(=O)CCCOc2ccc(C(C)=O)cc2)ccc1C,6.3% (inactive)
8,COc1cccc(/C=C/c2n[nH]c(=O)c(C#N)c2C)c1,-7.2% (inactive)
9,O=C(/C=C/c1ccco1)c1ccccc1O,-22.5% (inactive)
10,Cn1c(SCC(=O)c2ccc(F)cc2)nnc1-c1ccccc1N,-7.5% (inactive)
11,Brc1ccc(N/N=C(/N=Nc2nn[nH]n2)c2ccccc2)cc1,63.8% (active)
12,c1ccc2c(c1)oc1c(NCc3ccc4c(c3)OCO4)ncnc12,66.2% (active)
13,CCc1cccc2c(C(=O)COC(=O)c3ccccc3)c[nH]c12,-19.8% (inactive)
14,CCc1ccc(/C=C/c2c[nH]c3ccccc23)[n+](CC)c1,-7.1% (inactive)
15,CCOC(=O)C1CCN(C(=O)COC(=O)COc2ccc(Cl)cc2)CC1,-16% (inactive)
16,N#Cc1c(-c2ccccc2)cc(-c2ccccc2)nc1SCc1nnc(-c2ccccc2)o1,12.9% (inactive)
17,COC1c2ccccc2C(=O)N1CCc1ccc(Cl)cc1 (stereo not drawn),-31.1% (inactive)
18,CC(C)(C)OC(=O)N1CCC(CC2CC(c3cccc(Br)c3)=NO2)(C(=O)O)CC1 (stereo not drawn),-12.7% (inactive)
19,CCOc1ccc(CCNC(=O)CCC(=O)N2CCOc3ccccc32)cc1OCC,-4.6% (inactive)
20,CCN(CC)CCNC(CC(=O)Nc1ccc(Cl)cc1Cl)C(=O)O (stereo not drawn),-7% (inactive)
21,Cc1nc(SCC(=O)N2CCCc3ccccc32)c2oc3ccccc3c2n1,-0.3% (inactive)
22,COCCn1c(C)cc(C(=O)COC(=O)c2ccc[nH]c2=O)c1C,50.7% (inactive)
23,COc1ccc(C(=O)N/C(=C\c2cccc([N+](=O)[O-])c2)C(=O)Nc2cccc(C(=O)O)c2)cc1,-30.8% (inactive)
24,CCC(CC)=N/N=C/c1c(O)n(CC)c2cc(C3=NNC(=O)CC3)ccc12,60.5% (active)
25,O=C1OCCN1c1c(-c2ccccc2)c(-c2cccs2)nc2c(-c3ccccc3)cccc12,66% (active)

row,Structure (SMILES),inhibition
1,CN(c1ccccc1)S(=O)(=O)c1ccc(Cl)c(C(=O)Nc2nc3ccccc3[nH]2)c1,3.8% (inactive)
2,O=C(O)c1cccc(Nc2ncnc3ccc(Br)cc23)c1,-10.3% (inactive)
3,Cc1noc(NC(=O)c2cccc(C(F)(F)F)c2)c1Cl,-5.6% (inactive)
4,N#C/C(=C(/O)CCl)c1nc2c(s1)CCc1ccccc1-2,78.6% (active)
5,CCCn1c(NCc2ccco2)nc2ccccc21,-16.4% (inactive)
6,Cc1c(C(C)C)c(=O)n(-c2ccc(S(=O)(=O)NC3CC3)cc2)n1C,-14.8% (inactive)
7,O=C(O)/C=C/C(=O)Nc1ccc(S(=O)(=O)Nc2nccs2)cc1,-6.1% (inactive)
8,Cc1cc(-n2c(C)cc(C(=O)CSc3nc(N)cc(=O)[nH]3)c2C)no1,9.7% (inactive)
9,Cc1cc(C)nc(N(C#N)S(=O)(=O)c2ccccc2)n1,9.1% (inactive)
10,CCc1nccn1Cc1cc(C=O)ccc1OC,15% (inactive)
11,O=S1(=O)CCOCCCN1Cc1cccc(F)c1,-39.7% (inactive)
12,CCN=c1scc(-c2ccc3c(c2)NC(=O)CO3)n1N=C1CCCC1,51.7% (inactive)
13,O=C1/C(=C/c2ccc([N+](=O)[O-])cc2)C=C(c2ccccc2)N1c1ccc(O)cc1,28.6% (inactive)
14,Cc1cc(C)cc(NC(=S)N2CCN(S(=O)(=O)c3ccccc3)CC2)c1,-17.6% (inactive)
15,O=C(O)c1ccccc1C(=O)Nc1ccc(Br)c(C(F)(F)F)c1,-11.4% (inactive)
16,COc1ccc(CNC(=O)CCSCc2ccc(C)cc2)cc1,-7.5% (inactive)
17,CCn1c(SCC(=O)N/N=C(\C)c2ccncc2)nnc1-c1ccc(C)cc1,-7.3% (inactive)
18,CCCCCN1C2=NCCN2c2ccccc21,-41.3% (inactive)
19,O=S(=O)(c1ccc(F)cc1)N1CCn2c(nc3ccccc32)C1,-11.7% (inactive)
20,COC(=O)c1sc(=S)n(Cc2ccccc2)c1C,5% (inactive)
21,COc1cc2[nH]c(=O)n(C3CCCCC3)c(=O)c2cc1OC,3.9% (inactive)
22,CC1CCN(C(=O)c2cc3ccccc3c(=O)o2)CC1,-21.4% (inactive)
23,CC(=O)N/C(=C/c1ccc([N+](=O)[O-])cc1)C(=O)O,-71.3% (inactive)
24,O=C(Nc1ccc(Br)cc1)c1cc(-c2ccc3c(c2)OCO3)on1,-33.8% (inactive)
25,CSc1nc2sc(-c3ccccc3)cc2c(=O)n1N,-13.6% (inactive)

row,Structure (SMILES),inhibition
1,O=C(Cn1[nH]c(=O)c2ccccc2c1=O)Nc1cccc(S(=O)(=O)N2CCCCCC2)c1,55% (active)
2,Cc1ccc(S(=O)(=O)CC(=O)Nc2cc(C)on2)cc1,24.4% (inactive)
3,CC(CCc1ccccc1)NC(=O)Cn1cccc1C(=O)c1ccccc1 (stereo not drawn),-9.7% (inactive)
4,Cc1ccc(CNC(=O)/C=C/c2ccc(Br)o2)cc1,-7.4% (inactive)
5,Cc1cc(Nc2ccccc2)nc(NCc2ccccc2)n1,52.7% (inactive)
6,Oc1ccc(Nc2nc(-c3ccc(O)cc3)cs2)cc1,-23.2% (inactive)
7,N#C/C(=C(/O)c1ccc2c(c1)OCO2)c1nc2cc(C(F)(F)F)ccc2s1,86.4% (active)
8,CC(=O)Nc1cccc(CP(=O)(c2ccccc2)c2ccccc2)c1,-3.5% (inactive)
9,C=CCNc1nc(C(=O)OCC(=O)c2ccc(C)c([N+](=O)[O-])c2)cs1,-31.1% (inactive)
10,NS(=O)(=O)c1ccc(CNC(=O)CSc2ccccc2)cc1,-19.9% (inactive)
11,COc1ccc(C(=O)N/N=C/c2ccc(OC)c(COc3ccc(F)cc3F)c2)cc1,38.8% (inactive)
12,COc1ccccc1OCCNC(=O)c1cc(SC)ccc1Cl,-20.2% (inactive)
13,CC1(C)CC(=O)/C(=C(\O)CCCN2C(=O)c3ccccc3C2=O)C(=NCCO)C1,-17.2% (inactive)
14,CCOC(=O)c1c(-c2ccc(C)o2)csc1NC(=O)CN1CCOCC1,14.9% (inactive)
15,O=C(c1cc(-c2ccccc2Cl)nc2ccc(Br)cc12)N1CCN(c2ccccn2)CC1,-7.5% (inactive)
16,CCOc1ccc(OCC)c(NC(=O)CN2CCN(c3cccc(C)c3)C(C)C2)c1 (stereo not drawn),29.9% (inactive)
17,Cc1cccc(-n2ncc3c2CCCC3NC(=O)c2ccc[n+]([O-])c2)c1C (stereo not drawn),-3.9% (inactive)
18,CN(C)CCOc1cccc(Cl)c1,-12.3% (inactive)
19,CC[n+]1c(/C=C/c2ccc(OC)c(OC)c2)ccc2ccccc21,-81.5% (inactive)
20,O=C(/C=C/c1cccc([N+](=O)[O-])c1)Nc1ccccc1N1CCOCC1,-27.5% (inactive)
21,C#CC(=O)N(c1cc(OC)ccc1OC)C(C(=O)NC1CCCC1)c1cccs1 (stereo not drawn),-17.4% (inactive)
22,COC(=O)c1ccccc1NC(=O)Nc1cc(C)ccn1,-16.6% (inactive)
23,Cc1cc(C)c(NC(=O)COC(=O)c2cc([N+](=O)[O-])ccc2N2CCOCC2)c(C)c1,-25.6% (inactive)
